Measured values published in the supplement of paper PMC13380429.

What was measured:
[1] = system: Vero E6 infected with SARS-CoV-2; experiment: morphology score (similarity to uninfected cells); higher = more like uninfected cells; settings: 24 h
[2] = system: Vero E6 infected with SARS-CoV-2; experiment: SARS-CoV-2 infection rate relative to infected DMSO; higher = more infection, active = 60 or less; settings: 24 h

Row | SMILES | morphology score [1] | SARS-CoV-2 infection rate [2]
1 | CCC(COC(=O)c1cc(OC)c(OC)c(OC)c1)(c1ccccc1)N(C)C (centres undefined) [trimebutine] (10 µM) | 0.103 | 91% (inactive)
2 | CN(C)CC(=O)Nc1ccc2[nH]c(=O)c3ccccc3c2c1 (10 µM) | 0.202 | 92.5% (inactive)
3 | C/C=C1\[C@H]2C=C(C)C[C@]1(N)c1ccc(=O)[nH]c1C2 [(-)-Huperzine A] (10 µM) | -0.118 | 108% (inactive)
4 | Nc1nc(F)nc2c1ncn2[C@@H]1O[C@H](CO)[C@@H](O)[C@@H]1O [fludarabine] (10 µM) | -0.0436 | 107% (inactive)
5 | CCNC(=O)CC[C@H](N)C(=O)O [L-theanine] (10 µM) | 0.0421 | 102% (inactive)
6 | Nc1ncnc(Nc2ccc(Cl)cc2)n1 [chlorazanil] (10 µM) | 0.133 | 106% (inactive)
7 | CC(C)C(N)=O [isobutyramide] (10 µM) | 0.073 | 111% (inactive)
8 | C[C@]1(O)C[C@@H](c2nc(-c3ccc4ccc(-c5ccccc5)nc4c3)c3c(N)nccn32)C1 [linsitinib] (10 µM) | 0.275 | 88.5% (inactive)
9 | CCN(CCO)CCCC(C)Nc1ccnc2cc(Cl)ccc12 (centres undefined) [hydroxychloroquine] (10 µM) | 0.362 | 88% (inactive)
10 | C/C(O)=C(\C#N)C(=O)Nc1cc(Br)ccc1Br (10 µM) | 0.00477 | 105% (inactive)
11 | O=C(O)c1cc2ccccc2s1 (10 µM) | 0.0676 | 88% (inactive)
12 | CS(=O)(=O)c1ccc(Cn2c3c(c4cc(F)cc(F)c42)CCCC3CC(=O)O)cc1 (centres undefined) (10 µM) | 0.144 | 90% (inactive)
13 | C#C[C@]1(O)CC[C@H]2[C@@H]3CCc4cc(OC)ccc4[C@H]3CC[C@@]21C [mestranol] (10 µM) | -0.00302 | 110% (inactive)
14 | O=C(CN1CCNCC1)NC1CCCCC1 [esaprazole] (10 µM) | 0.0266 | 104% (inactive)
15 | CC1=C(C(=O)O)N2C(=O)[C@@H](NC(=O)[C@H](N)c3ccc(O)cc3)[C@H]2SC1 [cefadroxil] (10 µM) | -0.016 | 108% (inactive)
16 | CC1(C)S[C@@H]2[C@H](NC(=O)[C@H](NC(=O)N3CCN(S(C)(=O)=O)C3=O)c3ccccc3)C(=O)N2[C@H]1C(=O)O [mezlocillin] (10 µM) | 0.0709 | 97% (inactive)
17 | CCN(CC)CCOc1ccc2c(c1)C(=O)c1cc(OCCN(CC)CC)ccc1-2 [tilorone] (0.833333 µM) | 0.187 | 105% (inactive)
18 | Cc1cc(C)c2nc(-c3ccccn3)cc(C(=O)Nc3ccc(S(=O)(=O)Nc4onc(C)c4C)cc3)c2c1 (10 µM) | -0.319 | 97% (inactive)
19 | C[C@@H](Nc1cc(F)cc(F)c1)c1cc(C(=O)N(C)C)cc2c(=O)cc(N3CCOCC3)oc12 (10 µM) | -0.225 | 122% (inactive)
20 | Cc1ccc(S(=O)(=O)Nc2ccc3c(c2)c(C(=O)C(F)(F)F)cn3CC(=O)N[C@@H](CC(C)C)C(=O)O)cc1 (10 µM) | 0.0604 | 104% (inactive)
21 | O=C(O)C(F)(F)C(F)(F)C(F)(F)C(F)(F)C(F)(F)C(F)(F)C(F)(F)F [ammonium-perfluorocaprylate] (10 µM) | -0.0312 | 112% (inactive)

Row | SMILES | morphology score [1] | SARS-CoV-2 infection rate [2]
22 | O=C(Nc1ccc([N+](=O)[O-])cc1O)Nc1ccccc1Br (0.833333 µM) | 0.0726 | 103% (inactive)
23 | N#Cc1cc2c(OCC(O)CN3CCN(C(c4ccccc4)c4ccccc4)CC3)cccc2[nH]1 (centres undefined) (0.833333 µM) | 0.124 | 75% (inactive)
24 | CC(C[N+](C)(C)C)OC(N)=O (centres undefined) [bethanechol] (10 µM) | 0.0417 | 106% (inactive)
25 | CCn1c(=O)[nH]c2cc(Cl)c(Cl)cc21 (10 µM) | 0.171 | 83.5% (inactive)
26 | CCCOc1ccc(Br)cc1-c1cc(-c2ccc(Cl)cc2)[nH]c1-c1ccncc1 (10 µM) | 0.113 | 100% (inactive)
27 | N#Cc1ccc(-c2ccc(S(=O)(=O)Nc3cccc(N)n3)cc2)cc1 (10 µM) | -0.0328 | 120% (inactive)
28 | COc1ccc(CCNCc2ccc(OCc3ccc(Cl)nc3)c(OC)c2)cc1OC (10 µM) | 0.078 | 98% (inactive)
29 | Cc1cccc(C(=O)O)c1O [hydroxytoluic-acid] (10 µM) | -0.137 | 106% (inactive)
30 | COc1cc2c(cc1OC)-c1c(C)c3ccc(OC)c(OC)c3c[n+]1CC2 [dehydrocorydaline] (10 µM) | 0.0289 | 104% (inactive)
31 | O=S(=O)(/N=C/c1c(O)ccc2ccccc12)c1cccs1 (10 µM) | 0.103 | 98.5% (inactive)
32 | COc1ccc(C(Cl)=C(c2ccc(OC)cc2)c2ccc(OC)cc2)cc1 [chlorotrianisene] (10 µM) | 0.0843 | 95.5% (inactive)
33 | C=C(C)[C@@H]1CC[C@]2(CO)CC[C@]3(C)[C@H](CC[C@@H]4[C@@]5(C)CC[C@H](O)C(C)(C)[C@@H]5CC[C@]43C)[C@@H]12 (10 µM) | 0.000891 | 99.5% (inactive)
34 | O=C(CCc1ccncc1)NNC(=O)N1Cc2ccccc2Oc2ccc(Cl)cc21 (10 µM) | -0.103 | 108% (inactive)
35 | CN1c2c([nH]c(N)nc2=O)NC[C@@H]1CNc1ccc(C(=O)N[C@@H](CCC(=O)O)C(=O)O)cc1 [metafolin] (10 µM) | 0.0144 | 115% (inactive)
36 | COc1cc(NC(C)CCCN)c2ncccc2c1 (centres undefined) [primaquine] (10 µM) | 0.491 | 76.5% (inactive)
37 | Cc1c(CN2CCN(C(=O)[C@H](C)O)CC2)sc2c(N3CCOCC3)nc(-c3cnc(N)nc3)nc12 (10 µM) | -0.0562 | 113% (inactive)
38 | CC(C)(C)c1ccc(CN(Cc2cccc(OCC(=O)O)c2)S(=O)(=O)c2cccnc2)cc1 [evatanepag] (10 µM) | -0.0093 | 97.5% (inactive)
39 | O=C(OCC(O)CO)c1ccccc1Nc1ccnc2c(C(F)(F)F)cccc12 (centres undefined) [floctafenine] (10 µM) | -0.157 | 106% (inactive)
40 | Oc1ccc(C2(c3ccccc3F)CCC(F)(F)CC2)cc1 (10 µM) | 0.0902 | 93% (inactive)
41 | CC1=C(C(=O)O)N2C(=O)[C@@H](NC(=O)[C@H](N)c3ccccc3)[C@H]2SC1 [cephalexin] (10 µM) | 0.0139 | 112% (inactive)
42 | CCN(CC)CC1CCN(c2ncc3ncnc(Nc4ccc(F)c(Cl)c4)c3n2)CC1 (10 µM) | -0.273 | 112% (inactive)

Row | SMILES | morphology score [1] | SARS-CoV-2 infection rate [2]
43 | Cc1[nH]c2ccccc2c1CCNCc1ccc(/C=C/C(=O)NO)cc1 [panobinostat] (0.833333 µM) | -0.0995 | 105% (inactive)
44 | O=C1c2ccccc2-c2n[nH]c3cccc1c23 [pyrazolanthrone] (10 µM) | 0.0961 | 106% (inactive)
45 | CC(C)(Cc1c[nH]c2ccc(Cl)cc12)NCCOc1ccccc1OCC1CC1 (0.833333 µM) | 0.193 | 110% (inactive)
46 | C[C@@H](C(=O)O)c1ccc(-c2ccccc2)c(F)c1 (racemic) [flurbiprofen-(+/-)] (10 µM) | 0.232 | 107% (inactive)
47 | O=C1c2cccc(O)c2C(=O)c2c(O)cccc21 [dantron] (10 µM) | -0.0545 | 103% (inactive)
48 | CCNC(C)CN1CCc2c(c(=O)oc3ccccc23)C1 (centres undefined) (10 µM) | 0.209 | 98% (inactive)
49 | c1ccc2nc(N3CCNCC3)ccc2c1 [quipazine] (10 µM) | 0.118 | 104% (inactive)
50 | COc1cccc(OC)c1-c1ccc(C[C@H](NC(=O)c2c(Cl)cccc2Cl)C(=O)O)cc1 (10 µM) | -0.141 | 102% (inactive)
51 | CC(=O)NCCc1c(Cc2ccccc2)[nH]c2ccccc12 [luzindole] (10 µM) | 0.0073 | 99% (inactive)
52 | O=C(Nc1cccnc1)c1cc(-c2ccnc(F)c2)ccc1OCc1ccccc1 (10 µM) | -0.0646 | 114% (inactive)
53 | C[C@H](NCc1ccc(OCc2ccccc2F)cc1)C(N)=O [priralfinamide] (10 µM) | -0.175 | 114% (inactive)
54 | C=C1/C(=C\C=C2/CCC[C@]3(C)[C@@H]([C@H](C)CCCC(O)(C(F)(F)F)C(F)(F)F)CC[C@@H]23)C[C@@H](O)C[C@@H]1O [falecalcitriol] (10 µM) | 0.0244 | 95.5% (inactive)
55 | CCC(=O)NC[C@H](Cc1ccc(OCCc2nc(-c3ccccc3)oc2C)cc1)N/C(C)=C\C(=O)c1ccc(C(F)(F)F)cc1 (10 µM) | -0.0333 | 110% (inactive)
56 | C[n+]1cc2c3c(ccc2c2ccc4cc5c(cc4c21)OCO5)OCO3 [sanguinarium-chloride] (10 µM) | -0.0249 | 94.5% (inactive)
57 | CN(C)CCOc1ccc(/C(=C(/CCCl)c2ccccc2)c2ccccc2)cc1 [toremifene] (0.833333 µM) | -0.0544 | 112% (inactive)
58 | C[C@H]1O[C@@H](Oc2c(-c3cc(O)c(O)c(O)c3)oc3cc(O)cc(O)c3c2=O)[C@@H](O)[C@@H](O)[C@@H]1O [myricitrin] (10 µM) | 0.147 | 103% (inactive)
59 | Nc1cccc2c1C(=O)N(C1CCC(=O)NC1=O)C2=O (centres undefined) [pomalidomide] (10 µM) | -0.074 | 108% (inactive)
60 | CN(C(=O)CN(CCO)CC(=O)N(C)C(C)(C)Cc1ccccc1)C(C)(C)Cc1ccccc1 [oxethazaine] (10 µM) | -0.169 | 102% (inactive)
61 | COc1cc(C#N)ccc1S(=O)(=O)Nc1ccc2c(c1)cc(C)c(=O)n2C (10 µM) | 0.0143 | 102% (inactive)
62 | N#Cc1ccnc(N2C(=O)CC[C@H]2C(=O)N(c2cncc(F)c2)[C@H](C(=O)NC2CC(F)(F)C2)c2ccccc2Cl)c1 [ivosidenib] (10 µM) | 0.219 | 91.5% (inactive)
